TRHR ag – qHTS for Small Molecule Agonists and Allosteric Enhancers of Human TRH Receptor: Primary Screen for Agonists; Thyrotropin-releasing hormone receptor (Homo sapiens), P34981; TRHR cells, calcium flux fluo-8, FDSS agonist mode; activation, % at 2 µM; 360,000 compounds, 0.18% hits; AID 493084, 2011; also: 0% is about no effect
Target sequence (P34981 whole entry, looked up): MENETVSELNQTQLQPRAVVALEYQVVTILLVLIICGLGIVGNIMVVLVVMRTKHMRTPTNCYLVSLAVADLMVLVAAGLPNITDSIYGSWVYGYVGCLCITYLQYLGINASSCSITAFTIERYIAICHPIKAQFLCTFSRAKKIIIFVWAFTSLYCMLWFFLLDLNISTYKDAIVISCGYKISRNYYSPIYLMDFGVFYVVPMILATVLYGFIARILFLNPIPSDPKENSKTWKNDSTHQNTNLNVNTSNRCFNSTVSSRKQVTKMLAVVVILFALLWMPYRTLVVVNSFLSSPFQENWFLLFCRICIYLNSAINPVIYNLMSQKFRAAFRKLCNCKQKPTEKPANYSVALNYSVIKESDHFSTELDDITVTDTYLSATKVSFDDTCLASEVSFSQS
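Fluo-8-loaded TRHR cells; 10 s baseline, compound added, kinetic Ca2+ fluorescence read 1/s, agonist mode.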
TRHR PAM – qHTS for Small Molecule Agonists and Allosteric Enhancers of Human TRH Receptor: Primary Screen for Enhancers; Thyrotropin-releasing hormone receptor (Homo sapiens), P34981; TRHR cells, fluo-8 calcium fluorescence, EC20 TRH enhancement; enhancement, % at 2 µM; 360,000 compounds, 0.66% hits; in the data active = enhancement above about 30%; also: 0% is about no effect
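TRHR-expressing cells loaded with fluo-8 calcium dye were read kinetically (ex 480/em 530) during compound addition, then stimulated with an EC20 of TRH (10 nM final). Enhancement of the Gq-mediated intracellular calcium response was scored.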
D1 ag – Allosteric Agonists of the Human D1 Dopamine Receptor: qHTS. HEK293 T-REx D1 cells, calcium flux, agonist mode. activation, % at 2 µM. 360,000 compounds, 1% hits. AID 504660, 2011; also: 0% is about no effect
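Inducible HEK293 T-REx D1 cells, force-coupled to calcium signalling, were plated at 4000 cells/well with tetracycline and held overnight at 30 C. After no-wash calcium dye loading, compound-evoked calcium rise over 180 s flagged agonists.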
D1 PAM – Potentiators of Human D1 Dopamine Receptor: qHTS | D(1A) dopamine receptor (Homo sapiens), P21728 | 360,000 compounds, 0.036% hits | HEK293 TREx D1 cells, calcium flux, dopamine EC20 potentiation | potentiation, % at 10 µM; in the data active = potentiation above about 30%; also: 0% is about no effect
D1 antag – Antagonist of Human D 1 Dopamine Receptor: qHTS; D(1A) dopamine receptor (Homo sapiens), P21728; HEK293 TREx D1 cells, calcium flux, dopamine EC80; active compounds read low; activity change, negative = inhibition, % at 10 µM; 360,000 compounds, 3.2% hits; AID 504652, 2011; in the data active = activity change below about -30%; also: % is scaled to controls: 0 for no effect and ±100 for the full control effect
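Antagonism measured as reduced calcium response to an EC80 dopamine addition following 180 s compound pre-read; cells were inducible HEK293 Trex D1 plated overnight at 30 C, read kinetically at 1 cycle/sec.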
An asterisk follows results filed as active. This is a sample that favours compounds with a hit; in the whole collection about 4.6% have one here. Rule as the data show it, unless noted: active = activation above about 30%; inactive = the rest.

`CCOc1cccc(CNCCCSc2ncccn2)c1` gave TRHR ag 1, TRHR PAM 7, D1 ag 12, D1 PAM 0 and D1 antag -3.
For CCCS(=O)(=O)c1nc(S(=O)(=O)c2ccc(C)cc2)c(N2CCC(C)CC2)s1 the results were TRHR ag 0, TRHR PAM -3, D1 ag 13, D1 PAM 4 and D1 antag 2.
For CCCOC(=O)c1ccc(NC(=O)c2cc(OC)c(OC)c(OC)c2Br)cc1 the results were TRHR ag 1, TRHR PAM 3, D1 ag 1, D1 PAM -6 and D1 antag -36*.
For COc1cccc(NC(=O)Cn2c(=O)n(-c3ccccc3)c(=O)c3sccc32)c1 the results were TRHR ag -1, TRHR PAM -2, D1 ag 2, D1 PAM -1 and D1 antag -1.
CN1CCN(c2ccc(NC(=O)CSc3ccccc3)cc2F)CC1 was read as TRHR ag 0, TRHR PAM -5, D1 ag 6, D1 PAM -17 and D1 antag -53*.
CCN(CC)c1ccc2cc(-c3nnc(-c4cccc(Cl)c4)o3)c(=O)oc2c1 was read as TRHR ag 171*, TRHR PAM 28, D1 ag 416*, D1 PAM 38* and D1 antag -14.
For COc1cccc(C(C2=C(O)CC(C)(C)CC2=O)C2C(=O)CC(C)(C)CC2=O)c1 (configuration not stated) the results were TRHR ag 0, TRHR PAM 34*, D1 ag 1, D1 PAM -3 and D1 antag -2.
Screening Cc1ccc(S(=O)(=O)n2ccc3cccnc32)cc1 returned TRHR ag 0, TRHR PAM -2, D1 ag -1, D1 PAM -4 and D1 antag 7.
O=c1c2cnn(-c3ccccc3)c2ncn1Cc1cccnc1 was read as TRHR ag 0, TRHR PAM 11, D1 ag 2, D1 PAM -3 and D1 antag 1.
Screening O=C(NCc1ccccn1)C1CCC(CNS(=O)(=O)c2cccc3nsnc23)CC1 (configuration not stated) returned TRHR ag 1, TRHR PAM -6, D1 ag 7, D1 PAM -2 and D1 antag 22.
Screening C=CCNc1ncnc2c1[nH]c1ccc(Cl)cc12 returned TRHR ag 8, TRHR PAM 1, D1 ag 35* and D1 PAM -2.
`CCn1c(SCC(=O)Nc2cccc(Cl)c2)nnc1-c1nonc1NC(C)=O` gave TRHR ag -1, TRHR PAM -8, D1 ag 3, D1 PAM -2 and D1 antag 2.
`COc1ccc(C(=O)NC(=S)Nc2cc3oc4ccccc4c3cc2OC)cc1` gave TRHR ag 1, TRHR PAM -1, D1 ag 3, D1 PAM -7 and D1 antag -78*.
For COc1ccc(C(=O)N2CCN(c3ccccc3OC)CC2)cc1 the results were TRHR ag 2, TRHR PAM -2, D1 ag 4, D1 PAM -10 and D1 antag -8.
For O=C(Cn1c(=O)oc2cc(S(=O)(=O)N3CCCC3)ccc21)N1CCc2ccccc2C1 the results were TRHR ag 0, TRHR PAM -11, D1 ag 6 and D1 antag -1.
Screening Cc1cccc(NC(=O)Cn2nnc(-c3nc(-c4ccncc4)no3)c2N)c1 returned TRHR ag 1, TRHR PAM 3, D1 ag 1, D1 PAM 2 and D1 antag 9.
CCOc1ccc(N2CC(C(=O)NCC(=O)Nc3ccc(F)c(F)c3F)CC2=O)cc1 (configuration not stated) was read as TRHR ag -1, TRHR PAM -3, D1 ag 1, D1 PAM -2 and D1 antag -32*.
